{
  "source": "PubChem BioAssay (Tox21)",
  "note": "Records with an inconclusive call do not appear. Where a call stands in place of a potency, no number is given. Calls of active or inactive are those of the source. Calls follow the shape of the dose curve; as a rule, active = well fitted cell-killing curve with a large enough effect in the repeat runs; inconclusive = weak or mixed curves; inactive = no such curve, though single readings can be large or run the other way. Potency is read from the fitted curve at half-maximal effect.",
  "data": [
    {"assay": "qHTS assay for identifying genotoxic compounds that show differential cytotoxicity against isogenic chicken DT40 cell lines with known DNA damage response pathways - Rad54/Ku70 mutant cell line (AID 743015); also: nearly all actives have a fitted effect of over 60% in size", "settings": "DT40 Rad54/Ku70 mutant viability, CellTiter-Glo, 40 h; series mostly up to 66.8 µM", "description": "National Center for Advancing Translational Sciences [NCATS]\nNIH Chemical Genomics Center [NCGC]\nU.S. Environmental Protection Agency [EPA]\nNational Institutes of Environmental Health Sciences [NIEHS]\nNational Toxicology Program [NTP]\nU.S. Food and Drug Administration [FDA]\nDNA repair pathways play a critical role in cellular homeostasis by repairing DNA damage induced by endogenous processes and xenobiotics. Isogenic chicken DT40 cell lines deficient in different DNA repair pathways can be used to identify genotoxic compounds and aid in characterizing the nature of the DNA damage induced. Two DNA repair-deficient cell lines with disrupted genes, Rad54/Ku70 or Rev3, were used to screen the Tox21 10K compound library. Possible genotoxicity was based on the presence of a significant increase in cytotoxicity in one or more of the DNA repair-deficient cell lines compared to that observed in the parental DNA repair-proficient cell line. CellTiter Glo viability assay (Promega, Madison, WI) was used to measure cell viability in these cells after compound treatment. This assay includes the data from the Rad54/Ku70 mutant cell line.\nTox21 Assay Protocol Summary:\n300 DT40 mutant cells in 5 uL/well were dispensed into white, solid-bottom 1536-well plates using a Multidrop Combi (ThermoFisher Scientific, Waltham, MA) dispenser. After the assay plates were incubated at 37 C/5% CO2 for approximately 0.5 hour, 23 nL of compounds dissolved in DMSO, positive controls or DMSO only was transferred into the assay plate by a pintool work station (Kalypsys, San Diego, CA). The assay plates were incubated at 37 C/5% CO2 for 40 hours. After 5 uL per well of CellTiter-Glo reagent was added into each well of the assay plates, the plates were incubated for 30 min at room temperature and the luminescence intensity of the plates was measured using a ViewLux (PerkinElmer, Shelton, CT) plate reader.", "values": [
      {"smiles": "CCCCOC(O)CC", "note": "(stereo not given)", "Potency": "inactive"},
      {"smiles": "CN1CCC(=C2c3ccccc3CCc3sccc32)CC1", "Potency": "11.9 µM (active)"},
      {"smiles": "c1ccc(OCc2ccc(CCCN3CCOCC3)cc2)cc1", "Potency": "0.596 µM (active)"},
      {"smiles": "C[Si](C)O[Si](C)(C)O[Si](C)(C)O[Si](C)C", "Potency": "inactive"},
      {"smiles": "CC(=O)Nc1ccc(/C=N/NC(N)=S)cc1", "Potency": "inactive"},
      {"smiles": "COC(Cc1ccccc1)OC", "Potency": "inactive"},
      {"smiles": "CC(=O)N(O)CCCCCNC(=O)CCC(=O)N(O)CCCCCNC(=O)CCC(=O)N(O)CCCCCN", "Potency": "inactive"},
      {"smiles": "N[C@H]1C(O)O[C@H](CO)[C@H](O)[C@@H]1O", "note": "(stereo not given in full)", "Potency": "inactive"},
      {"smiles": "O=c1c2ccccc2nnn1CCl", "Potency": "inactive"},
      {"smiles": "CC1CCc2cc(F)cc3c(=O)c(C(=O)O)cn1c23", "note": "(stereo not given)", "Potency": "inactive"},
      {"smiles": "O=[N+]([O-])c1cccc(Cl)c1Cl", "Potency": "inactive"},
      {"smiles": "Nc1nc(CC(=O)O)cs1", "Potency": "inactive"},
      {"smiles": "C=C(C)C(=O)OCCN(C)C", "Potency": "inactive"},
      {"smiles": "CCCCCCCCN(C)C", "Potency": "inactive"},
      {"smiles": "CC(C)(C)c1ccc(OCC2CO2)cc1", "note": "(stereo not given)", "Potency": "inactive"},
      {"smiles": "O=C(NN1CCCC1)NS(=O)(=O)c1ccc(Cl)cc1", "Potency": "inactive"},
      {"smiles": "CCCCCCCCCCCCCCCCCBr", "Potency": "inactive"},
      {"smiles": "CC(C)c1ccc2c(C(C)C)cc(C(C)C)c(S(=O)(=O)O)c2c1", "Potency": "inactive"},
      {"smiles": "CNCC[C@@H](Oc1ccccc1C)c1ccccc1", "Potency": "29.8 µM (active)"},
      {"smiles": "CCOC(=S)SSC(=S)OCC", "Potency": "inactive"},
      {"smiles": "CC(=O)[C@@]1(O)CC[C@H]2[C@@H]3C[C@H](C)C4=CC(=O)CC[C@]4(C)[C@H]3CC[C@@]21C", "Potency": "21.1 µM (active)"},
      {"smiles": "C1CCC2OC2C1", "note": "(stereo not given)", "Potency": "inactive"},
      {"smiles": "OC(CCN1CCCCC1)(c1ccccc1)C1CCCCC1", "note": "(stereo not given)", "Potency": "inactive"},
      {"smiles": "COCCCCCCCCOCCC[Si](C)(O[Si](C)(C)C)O[Si](C)(C)C", "Potency": "6.11 µM (active)"},
      {"smiles": "CCCCOC(=O)/C=C\\C(=O)OCCCC", "Potency": "inactive"},
      {"smiles": "COc1ccc(C(C)=O)cc1", "Potency": "inactive"},
      {"smiles": "NCc1ccccc1", "Potency": "inactive"},
      {"smiles": "N#CCCNCCC#N", "Potency": "inactive"},
      {"smiles": "O=S(=O)(O)c1ccc(O)c2ncccc12", "Potency": "inactive"},
      {"smiles": "CN(C)CC/C=C1\\c2ccccc2COc2ccccc21", "Potency": "29.8 µM (active)"},
      {"smiles": "CCCCCCCCCC(=O)OCC", "Potency": "inactive"},
      {"smiles": "COCCOCCOCCOCCOC", "Potency": "inactive"},
      {"smiles": "CCOC(=O)C1=C(C)NC(C)=C(C(=O)OC)C1c1cccc([N+](=O)[O-])c1", "note": "(stereo not given)", "Potency": "26.6 µM (active)"},
      {"smiles": "O=C(Cl)c1ccc([N+](=O)[O-])cc1", "Potency": "inactive"},
      {"smiles": "c1ccc(CNCc2ccccc2)cc1", "Potency": "43.3 µM (active)"},
      {"smiles": "O=CNc1ccccc1", "Potency": "inactive"},
      {"smiles": "COc1ccc2[nH]c(S(=O)Cc3ncc(C)c(OC)c3C)nc2n1", "note": "(stereo not given)", "Potency": "29.8 µM (active)"},
      {"smiles": "SC1CCCC1", "Potency": "inactive"},
      {"smiles": "CN(c1nccc(=O)[nH]1)C1CCN(c2nc3ccccc3n2Cc2ccc(F)cc2)CC1", "Potency": "inactive"},
      {"smiles": "Cc1ccc(C(C)c2ccc(C)c(C)c2)cc1C", "Potency": "inactive"}
    ]}
  ]
}
